# Laboratory results: PubChem BioAssay (NCATS)
# Several values for one entry are separate records, joined by “and”; a condition that tells them apart may be missing. Equal values may be shown once. Unmarked numbers belong to inactive results. Records with an inconclusive call do not appear. Entries that show only a call come without a potency. A structure can be active in one record and inactive in another. Activity calls are given as the source filed them. Calls come from the whole dose curve; as a rule, active = well fitted curve in the direction sought with a large enough effect; inconclusive = small, poorly fitted or top-dose-only effect, or another doubt; inactive = no such curve, though single readings can be large; an effect the other way counts as inactive or inconclusive.
# Tests used:
# [1] = qHTS for small molecule inhibitors of Yes1 kinase: Counter Assay (AID 686950);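 note: no kinase present so only ADP-Glo detection of a fixed ADP amount is tested; luminescence from ADP-Glo reporting ADP in a fixed ATP and ADP mixture; series mostly up to about 77 µM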
# Procedure, shortened: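 Enzyme-free detection counter-screen: compounds preincubated 20 min in buffer, then 0.08 mM ATP plus 0.02 mM ADP added for 60 min at room temperature; ADP-Glo luminescence. Buffer 50 mM Tris pH 7.5, 10 mM MgCl2, 150 mM NaCl; normalized to ATP+ADP and ATP-only controls.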
# [2] = qHTS Assay for Identifying Gametocytocidal Compounds (AID 743244); note: potency is the fitted concentration of half-maximal effect;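 for max response: actives lower the fluorescent signal which means gametocytes are killed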; conditions: P. falciparum 3D7 stage III-V gametocytes, alamarBlue, 72 h; max response: active compounds read low
# Procedure, shortened: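 Late gametocytes (III–V), P. falciparum 3D7; 72 h drug, then 24 h alamarBlue; resazurin reduction read by fluorescence.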
# [3] = biological target: Tyrosine-protein kinase Yes (Homo sapiens) (UniProt P07947); test: qHTS for small molecule inhibitors of Yes1 kinase: Primary Screen (AID 686947); note: nearly all actives have a fitted effect of over 60% in size
# Tyrosine-protein kinase Yes (Homo sapiens), sequence (P07947 whole entry, looked up): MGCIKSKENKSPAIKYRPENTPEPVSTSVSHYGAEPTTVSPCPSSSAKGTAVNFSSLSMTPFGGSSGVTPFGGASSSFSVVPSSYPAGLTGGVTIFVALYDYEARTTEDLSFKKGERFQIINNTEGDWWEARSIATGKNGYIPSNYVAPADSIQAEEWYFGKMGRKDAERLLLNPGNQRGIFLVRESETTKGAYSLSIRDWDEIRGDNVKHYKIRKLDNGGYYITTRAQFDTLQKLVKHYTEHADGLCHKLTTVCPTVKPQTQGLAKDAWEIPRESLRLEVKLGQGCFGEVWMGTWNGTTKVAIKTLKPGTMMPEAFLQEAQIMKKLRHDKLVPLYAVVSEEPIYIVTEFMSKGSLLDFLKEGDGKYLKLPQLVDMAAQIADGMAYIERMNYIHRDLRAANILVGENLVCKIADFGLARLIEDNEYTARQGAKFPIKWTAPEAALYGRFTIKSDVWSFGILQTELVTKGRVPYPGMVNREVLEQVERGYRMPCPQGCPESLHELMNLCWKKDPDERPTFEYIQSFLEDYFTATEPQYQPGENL
# Procedure, shortened: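 ADP-Glo luminescence readout; final 4 nM Yes1, 0.1 mM ATP, 0.3 mg/mL poly(E4Y), Tris pH 7.5, MgCl2, DTT, Brij-35. 20 min compound preincubation, 60 min reaction at RT. Normalized to DMSO wells with and without enzyme.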
# [4] = biological target: Arylsulfatase A (Homo sapiens) (UniProt P15289); test: qHTS screen for enhancers of Arylsulfatase A (ASA1): LOPAC Validation Assay (AID 720538); conditions: outcome: dose series up to 57.5 µM
# Arylsulfatase A (Homo sapiens), sequence (P15289 whole entry, looked up): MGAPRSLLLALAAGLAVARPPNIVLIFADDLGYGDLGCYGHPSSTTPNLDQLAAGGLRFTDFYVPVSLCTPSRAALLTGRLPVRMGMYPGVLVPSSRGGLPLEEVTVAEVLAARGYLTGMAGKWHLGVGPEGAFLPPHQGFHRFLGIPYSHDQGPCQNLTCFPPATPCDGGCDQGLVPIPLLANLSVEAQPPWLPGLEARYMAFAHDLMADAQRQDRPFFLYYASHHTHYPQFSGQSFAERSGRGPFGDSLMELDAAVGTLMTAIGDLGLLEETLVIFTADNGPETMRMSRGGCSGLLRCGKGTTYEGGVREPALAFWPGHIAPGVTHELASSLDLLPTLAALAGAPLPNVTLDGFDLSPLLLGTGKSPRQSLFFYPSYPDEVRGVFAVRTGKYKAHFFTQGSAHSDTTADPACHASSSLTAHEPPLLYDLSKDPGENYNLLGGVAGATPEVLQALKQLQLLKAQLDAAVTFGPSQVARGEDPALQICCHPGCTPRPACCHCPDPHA
# Procedure, shortened: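 Enhancer assay in patient-derived MLD fibroblasts carrying ASA-I179S: 48 h compound exposure at 37 C, then 14 h room-temperature pNCS turnover (0.5 mM final) in lysis buffer. Read by fluorescence at 525/598 nm after NaOH stop.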
# [5] = qHTS for compounds that reverse cellular toxicity of Amyloid beta (A-beta) peptide in yeast: LOPAC Validation Assay (AID 720559)
# Procedure, shortened: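 Rescue of A-beta toxicity was scored as yeast growth by 600 nm absorbance after 48 hr at 30 C with compound. Normalization used DMSO (negative) and equimolar ferric chloride plus clioquinol (positive).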
# [6] = qHTS for Activators of Parkin Expression: LOPAC Validation Assay (NLuc Reporter) (AID 720572)
# Procedure, shortened: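 Neuronal cells with a Parkin promoter-driven FLuc/NLuc coincidence reporter were treated 24 h at 37 C in 7-point dose response (LOPAC). NLuc luminescence read after FLuc; signals normalized to DMSO and positive control (100%).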
# [7] = qHTS for Activators of Parkin Expression: LOPAC Validation Assay (FLuc Reporter) (AID 720573)
# Procedure, shortened: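 FLuc signal from Parkin-promoter coincidence reporter neuronal cells, normalized to DMSO and positive control (100%). Cells (1,500/well) pre-incubated 24 h, then exposed to LOPAC compounds in 7-point dose response for 24 h at 37 C, 5% CO2.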
# [8] = biological target: T1, Hexokinase-4 (Homo sapiens) + Glucokinase regulatory protein (Homo sapiens) (UniProt P35557+Q14397); test: qHTS assay for inhibitors of recombinant human GCK-GKRP interaction: Diaphorase-coupled assay (AID 743205)
# T1 sequence (P35557 whole entry, looked up): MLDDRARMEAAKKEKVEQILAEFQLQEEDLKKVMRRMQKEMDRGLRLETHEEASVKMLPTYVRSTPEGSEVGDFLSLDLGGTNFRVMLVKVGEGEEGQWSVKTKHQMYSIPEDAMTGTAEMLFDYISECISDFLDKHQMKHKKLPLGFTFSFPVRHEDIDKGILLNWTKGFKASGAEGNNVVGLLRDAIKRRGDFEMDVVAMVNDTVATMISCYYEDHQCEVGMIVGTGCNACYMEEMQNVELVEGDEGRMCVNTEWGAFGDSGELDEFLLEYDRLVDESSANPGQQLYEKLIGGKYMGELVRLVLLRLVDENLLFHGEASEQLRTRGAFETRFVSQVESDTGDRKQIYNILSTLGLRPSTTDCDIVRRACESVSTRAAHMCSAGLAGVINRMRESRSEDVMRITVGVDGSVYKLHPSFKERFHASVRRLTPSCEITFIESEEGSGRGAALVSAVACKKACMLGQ
# T1 sequence (Q14397 whole entry, looked up): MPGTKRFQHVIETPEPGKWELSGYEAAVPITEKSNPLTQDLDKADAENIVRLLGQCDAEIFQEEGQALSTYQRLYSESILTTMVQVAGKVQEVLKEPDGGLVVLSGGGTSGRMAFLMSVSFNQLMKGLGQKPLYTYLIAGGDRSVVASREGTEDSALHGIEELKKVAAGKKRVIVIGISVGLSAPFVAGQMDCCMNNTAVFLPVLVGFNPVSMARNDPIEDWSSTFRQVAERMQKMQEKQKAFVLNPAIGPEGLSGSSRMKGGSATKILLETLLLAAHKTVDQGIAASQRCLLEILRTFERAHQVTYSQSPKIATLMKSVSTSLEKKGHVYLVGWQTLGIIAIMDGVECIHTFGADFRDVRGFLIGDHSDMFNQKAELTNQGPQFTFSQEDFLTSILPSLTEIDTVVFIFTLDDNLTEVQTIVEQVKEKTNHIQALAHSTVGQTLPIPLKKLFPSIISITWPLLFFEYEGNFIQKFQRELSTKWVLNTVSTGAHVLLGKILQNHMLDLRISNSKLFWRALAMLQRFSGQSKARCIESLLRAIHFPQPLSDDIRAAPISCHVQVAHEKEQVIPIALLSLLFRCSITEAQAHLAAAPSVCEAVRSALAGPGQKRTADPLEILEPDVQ
# Procedure, shortened: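 A kinetic fluorescence read (Ex 525/Em 590 nm, every minute for 30 minutes) tracked resorufin from a G6PDH-diaphorase coupled GCK reaction. It contained 10 nM GST-GCK, 10 nM FLAG-GKRP, 5 mM glucose, 0.4 mM ATP in Hepes pH 7.6. Normalized to with/without-enzyme DMSO controls.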
# [9] = biological target: T1, Hexokinase-4 (Homo sapiens) + Glucokinase regulatory protein (Homo sapiens); test: qHTS assay for inhibitors of recombinant human GCK-GKRP interaction: ADP-Glo assay (AID 743206)
# Procedure, shortened: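 GST-GCK and FLAG-GKRP (15 nM each in the dispensed mix, with 2 uM S6P) react with 0.4 mM ATP and 5 mM glucose (final) in Hepes pH 7.6 for 60 min at room temperature. ADP is measured by ADP-Glo luminescence.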
# [10] = biological target: T1, Hexokinase-4 (Homo sapiens) + Glucokinase regulatory protein (Homo sapiens); test: qHTS assay for inhibitors of recombinant human GCK-GKRP interaction: HTRF assay (AID 743207)
# Procedure, shortened: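 After 60 min equilibration at room temperature with anti-FLAG XL665 and anti-GST antibodies, FRET ratio (665/615 nm, excitation 320 nm) was read. Proteins: GST-GCK and FLAG-GKRP, each 5 nM, plus 2 uM S6P, pH 7.1 buffer; GCK-free wells define minimum signal.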
structure (smiles),measurement,setting,value
COc1cc(Nc2ncc(F)c(Nc3ccc4c(n3)NC(=O)C(C)(C)O4)n2)cc(OC)c1OC,outcome,[1],inactive
same,max response,[2],23.2%
CN(C)C1CCN(C(=O)c2ccc(NC(=O)Nc3nc(N4CCOCC4)nc(N4CCOCC4)n3)cc2)CC1,outcome,[1],inactive
same,Potency,[2],23.5 µM (active)
COc1cc2nc(-c3ccc(N4CCN(C)CC4)cc3)nc(NCCN3CCOCC3)c2cc1OC,Potency,[3],inactive
same,outcome,[1],inactive
same,Potency,[2],11.8 µM (active)
O=c1cc(N2CCOCC2)oc2c(-c3cccc4c3sc3ccccc34)cccc12,Potency,[3],inactive
same,outcome,[1],inactive
same,max response,[2],-22.3%
O=C(O)c1ccc(-c2cc3cccnc3c(-c3ccc4nonc4c3)n2)cc1,Potency,[3],inactive
same,outcome,[1],inactive
same,max response,[2],33.8%
COc1ccc(C2CC(c3ccccc3)=NN2c2ccc(S(N)(=O)=O)cc2)cc1 (stereo not drawn),Potency,[3],inactive
same,outcome,[1],inactive
same,max response,[2],-8.6%
COC(=O)[C@@H]1[C@H]2C[C@H]3c4[nH]c5ccccc5c4CCN3C[C@@H]2CC[C@@H]1O,outcome,[4],inactive; inhibitor; fitted 2.3934 uM
same,outcome,[5],inactive
same,Potency,[6],inactive
same,Potency,[7],inactive
same,outcome,[8],inactive
same,outcome,[9],inactive
same,outcome,[10],inactive
same,max response,[2],29.3% and 18.6%
CC[C@]1(O)C[C@@H]2CN(CCc3c([nH]c4ccccc34)[C@@](C(=O)OC)(c3cc4c(cc3OC)N(C)[C@H]3[C@@](O)(C(=O)OC)[C@H](OC(C)=O)[C@]5(CC)C=CCN6CC[C@]43[C@@H]65)C2)C1,Potency,[2],15.8 µM (active)
same,max response,[2],-2.09%
CCN1CCC[C@H]1CNC(=O)c1cc(S(N)(=O)=O)ccc1OC,outcome,[4],inactive
same,outcome,[5],inactive
same,Potency,[6],inactive
same,Potency,[7],inactive
same,outcome,[8],inactive
same,outcome,[9],inactive
same,outcome,[10],inactive
same,max response,[2],11.5% and 6.55%
O=C(O)c1c(Cl)c(Cl)c(Cl)c(Cl)c1-c1c2cc(I)c(=O)c(I)c-2oc2c(I)c(O)c(I)cc12,max response,[2],-8.78%
COc1ccc(Cc2nccc3cc(OC)c(OC)cc23)cc1OC,outcome,[5],inactive
same,Potency,[6],inactive
same,Potency,[7],inactive
same,outcome,[9],inactive
same,outcome,[10],inactive
CC(C)(C)c1ccc(C(O)CCCN2CCC(C(O)(c3ccccc3)c3ccccc3)CC2)cc1 (stereo not drawn),outcome,[4],inactive
same,outcome,[5],inactive
same,Potency,[6],inactive
same,Potency,[7],inactive
C[C@@H](O)[C@H]1C(=O)N2C(C(=O)O)=C(S[C@@H]3CN[C@H](C(=O)N(C)C)C3)[C@H](C)[C@H]12,max response,[2],2.89%
COc1cccc(-c2cc(=O)c3ccccc3o2)c1N,outcome,[5],inactive
same,Potency,[6],inactive
same,outcome,[8],inactive
same,outcome,[9],inactive
same,outcome,[10],inactive
C[N+](C)(C)CCCCCC[N+](C)(C)C,outcome,[4],inactive
same,outcome,[5],inactive
same,Potency,[6],inactive
same,Potency,[7],inactive
same,outcome,[8],inactive
same,outcome,[9],inactive
same,outcome,[10],inactive
same,max response,[2],5.46% and 9.66% and 12.2%
